# The list is not random: actives were taken first. Their share in the collection is about 0.34%.
# Vif-APOBEC3G blk = qHTS for Inhibitors of Vif-A3G Interactions: qHTS; AID 602310, 2012; Potency, µM (titrated, usually from 46.1 µM), for inactives: at the highest dose activity, negative = active, most hits filed as inhibitors; 410,000 compounds, 0.076% hits; HeLa A3G-eYFP + Vif (tagged APOBEC3G with the HIV-1 protein that degrades it), YFP fluorescence, overnight; DNA dC->dU-editing enzyme APOBEC-3G (Homo sapiens), Q9HC16; further: on the % scale 0 is the no-effect control and ±100 the full control effect; nearly all actives have a fitted effect of over 60% in size
# Target sequence (Q9HC16 whole entry, looked up): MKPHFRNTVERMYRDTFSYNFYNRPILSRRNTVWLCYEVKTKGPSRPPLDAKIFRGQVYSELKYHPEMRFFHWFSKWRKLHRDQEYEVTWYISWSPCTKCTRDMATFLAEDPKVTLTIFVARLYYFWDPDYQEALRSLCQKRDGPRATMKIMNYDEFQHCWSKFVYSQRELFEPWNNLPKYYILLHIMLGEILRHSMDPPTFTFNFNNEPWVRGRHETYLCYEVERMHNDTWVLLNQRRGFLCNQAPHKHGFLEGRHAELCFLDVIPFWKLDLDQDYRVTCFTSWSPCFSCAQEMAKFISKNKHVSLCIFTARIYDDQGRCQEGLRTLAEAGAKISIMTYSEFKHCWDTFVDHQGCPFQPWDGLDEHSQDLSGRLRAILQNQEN
#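 Read-out is eYFP fluorescence (Ex 488/Em 500-530) from Vif-expressing HeLa A3G-eYFP cells; more signal means A3G escaped Vif-mediated degradation. Cells plated overnight, compound pinned in, incubated overnight at 37 deg C.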
# Epigenetic derep = Quantitative High-Throughput Screen for Regulators of Epigenetic Control. murine LDR cells, GFP reporter derepression, 30 h. Potency, µM (series often up to 53.9 µM), for inactives: at the highest dose GFP activation, most hits filed as activators. 280,000 compounds, 0.2% hits. AID 1865, 2009; further: % of control where 0% means no effect; nearly all actives have a fitted effect of over 60% in size
#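 In this reporter-derepression format, murine cells bearing a silenced integrated CMV-GFP locus incubate with test compound (30 h, 37 C), then are washed and imaged; fluorescent objects of 20–120 um count as induced cells.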
# Vif-A3F inh = qHTS for Inhibitors of Vif-A3F Interactions: qHTS | HeLa A3F-eYFP + Vif (tagged APOBEC3F with the HIV-1 protein that degrades it), YFP fluorescence increase | Potency, µM (series often up to 46.1 µM), without a hit: at the top dose activity, negative = active | 390,000 compounds, 0.2% hits | AID 602313, 2012; further: % of control where 0% means no effect; nearly all actives have a fitted effect of over 65% in size
#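 HeLa cells stably expressing A3F-eYFP plus Vif, plated and incubated overnight at 37 deg C, then exposed to compounds overnight at 37 deg C. Blocked degradation read as raised yellow fluorescence (Ex 488/Em 500-530).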
# * marks the source's active call; other numbers are inactive results; ? = inconclusive; / = no result shown. The call rests on the fitted dose curve; in most records, active means well fitted curve in the direction sought with a large enough effect; inconclusive means small, poorly fitted or top-dose-only effect, or another doubt; inactive means no such curve, though single readings can be large; an effect the other way counts as inactive or inconclusive. Potency means the concentration at half of the fitted maximal effect.
SMILES,Vif-APOBEC3G blk,Epigenetic derep,Vif-A3F inh
COc1ccc2nc(N3C(=O)CNC3=S)sc2c1,-3%,?,1%
CSc1nnc(C)c(/C=C/Nc2ccc(F)cc2)n1,-20%,0%,-14%
Cc1ccc(-c2ccc(=O)n(CC(=O)Nc3ccc(C)cc3Cl)n2)cc1,5%,1%,3%
COc1cc2c(NC3CCN(C(C)C)CC3)nc(N3CCCN(C)CC3)nc2cc1OCCCN(C)C,-5%,/,/
CN1[C@@H]2CC[C@@H]1CC(OC(=O)[C@H](CO)c1ccccc1)C2 (some centres undefined),/,1%,/
COc1ccc(C=C2SC(=O)NC2=O)cc1OC,-11%,/,-9%
Cc1ccc2oc(/N=C(\N)NC(=O)C(C)(C)C)nc2c1,4%,-1%,22µM*
CSc1ccc(C2NC(=O)c3ccccc3N2)cc1 (centres undefined),10µM*,/,-2%
Cn1c(Oc2ccccc2)nc2c1c(=O)n(Cc1ccc(Cl)cc1Cl)c(=O)n2C,-1%,-1%,2%
Cn1c(=O)c2c(nc(CN3CCN(c4ccccc4F)CC3)n2Cc2ccc(F)cc2)n(C)c1=O,-3%,-1%,6%
Cc1cccc(CN2Cc3cccc4c3[C@H](C=CC4)CC2=O)c1,1%,/,/
O=C(Nc1nc2c(s1)CN(Cc1ccccc1)CC2)C1CCC1,-8%,6%,8%
Oc1ccc(CN2CCN(c3ccccc3)CC2)c2cccnc12,1%,3.5µM*,3%
CCOC(=O)C1=C(Cc2ccc(F)cc2)C(=O)c2ccccc2C1=O,?,?,25µM*
CCN1C(=S)SC(=O)C1=C1C=C(C)N(CCO)C(C)=C1,-8%,14µM*,-10%
C/C(CC(=O)Nc1ccccn1)=N\NC(=O)c1ccccc1,/,0%,/
Fc1ccc(/C=C/c2ccc3ccccc3n2)cc1,4%,/,/
Cc1sc2nc(CSc3nnnn3-c3ccc(Cl)cc3)[nH]c(=O)c2c1C,-19%,1%,32µM*
Oc1[nH]c2ccccc2c1N=Nc1ccccc1,?,?,25µM*
C=CCN1[C@@H](C(C)C)COCCS1(=O)=O,3%,/,/
COc1ccc(CN2CC[C@H]3C=CC[C@@H](C(=O)NC4CCCCC4)[C@H]3C2=O)cc1OC,-2%,/,/
CCCCN1C(=O)/C(=C/C=C2/CC(C)(C)CN2C)SC1=S,3.5µM*,14µM*,?
C=C1NN(Cc2ccccc2)C(=O)N1c1ccc(OC)cc1,2%,/,/
O=C(N/N=C\C=C\c1ccc([N+](=O)[O-])o1)c1cccs1,10µM*,/,?
CC(=O)c1cccc(NC(=O)/C=C/c2ccc([N+](=O)[O-])s2)c1,?,4µM*,?
SMILES,Vif-APOBEC3G blk,Epigenetic derep,Vif-A3F inh
CC(C)CC(=O)NC(c1cccs1)c1ccc2cccnc2c1O (centres undefined),-14%,-1%,-30%
O=C(NCc1ccccc1)C(=O)Nc1c2c(nn1-c1ccccc1)CSC2,-4%,6%,-13%
CCCCC/C=C\C/C=C\CCCCCCCCCC(=O)NCCCC(=O)O,/,-1%,/
C[C@H](NC(=O)[C@@H]1CSC2c3ccccc3C(=O)N21)C(=O)NC1CCCC1 (some centres undefined),5µM*,/,-7%
COC(=O)c1ccc(-n2nnc(-c3nc(-c4ccc5c(c4)OCO5)no3)c2C)cc1,6%,-3%,-5%
N#C/C(=C\c1ccc(N2CCOCC2)c([N+](=O)[O-])c1)c1nc2ccccc2[nH]1,0%,-3%,9%
COc1ccc(C(=O)/C=C/Nc2ccc([N+](=O)[O-])cc2C)c(OC)c1,-3%,?,22µM*
C=CCNc1nc(NC2CCN(C)CC2)c2cc(OC)c(OC)cc2n1,0%,/,/
CCOc1ccc(S(=O)(=O)Nc2nc3ccccc3nc2Nc2ccc(OC)cc2)cc1,-11%,0%,-18%
O/N=C(/C[n+]1ccsc1)c1ccc(I)cc1,0%,/,/
O=C(Nc1nccs1)[C@@H]1CC=C[C@@H]2CCN(C3CCCCC3)C(=O)[C@@H]21,1%,/,/
CC(C)(C)n1ncc2c(=O)n(Cc3cc(C(F)(F)F)ccc3Cl)cnc21,2%,/,/
OC(C[n+]1ccccc1Cl)c1ccccc1 (centres undefined),-3%,/,/
Cc1cccc(C)c1NC(=O)Cn1c(=O)n(Cc2ccc(C(=O)NCc3ccco3)cc2)c(=O)c2sccc21,/,11%,/
N#C/C(=C/c1ccc(O)cc1)c1nc(-c2ccc(-c3ccccc3)cc2)cs1,-8%,11µM*,-28%
COCCn1c(SCC(=O)c2c[nH]c3ccccc23)nnc1-c1ccncc1,0%,0%,-6%
Cc1ccccc1Nc1c(-c2cccc(N(C)C)c2)nc2ccc(Br)cn12,-5%,7%,4%
O=C(O)c1cccc(-n2cccc2C=C2C(=O)c3ccccc3C2=O)c1,0%,4%,-4%

# Bioassay records from PubChem.
